Measurements as given in PubChem BioAssay (NCATS).
Records with an inconclusive call do not appear. Calls of active or inactive are those of the source. The call rests on the fitted dose curve; in most records, active means well fitted inhibition curve with a large enough effect; inconclusive means small, poorly fitted or top-dose-only effect; inactive means no such curve, though single readings can be large or run the other way.

system: Zika virus NS2B-NS3 protease (unlinked complex); assay: Primary screen GU Rhodamine qHTS for Zika virus inhibitors: Unlinked NS2B-NS3 protease assay (AID 1347159); conditions: Recombinant ZIKV NS2B-NS3 protease, Rhodamine110 substrate fluorescence; series mostly up to 107 µM; activity change, negative = inhibition: at the top concentration; further: nearly all actives have a fitted effect of over 60% in size
Method in brief: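 Unlinked NS2B/NS3, 25 nM; Rhod110 peptide, 1.5 microM; compounds, up to 114 microM. Reaction run 15 min at RT in 10 mM Tris-HCl pH 8.0, 0.01% Tween 20; kinetic fluorescence change fitted with a 4-parameter Hill model.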
On the % scale 0 is the no-effect control and ±100 the full control effect.

Structure (SMILES) | activity change, negative = inhibition
COC(=O)c1ccc(N2CCN(C)CC2)c(NC(=O)c2cccc(OC)c2)c1 | 0% (inactive)
C=C(C)[C@@H]1CC=C(COC(=O)NC(=O)c2ncn3c(=O)n(C)nnc23)CC1 | -22.8% (inactive)
Cc1nc2ccc(-n3ncc(C(=O)c4cc5ccccc5[nH]4)c3N)cc2[nH]1 | 11.5% (inactive)
C[C@H](Oc1cc(-n2cnc3ccc(CN4CCN(C)CC4)cc32)sc1C(N)=O)c1ccccc1C(F)(F)F | 60% (inactive)
Fc1ccc2[nH]ccc2c1-c1nc(N2CCOCC2)c2sc(CN3CCN(CC4CC4)CC3)cc2n1 | 104% (inactive)
COc1ccc(CNCc2cccc3ccccc23)cc1 | -23% (inactive)
CCCC(CCC)C(=O)NCc1ccc2c(cnn2-c2ccccc2OC)c1 | -15.6% (inactive)
CC(C)/C=C1\NC(=O)C(C(C)C)n2c1nc1ccccc1c2=O (stereo not drawn) | 1.2% (inactive)
O=C(NC1CCC1)c1ccc(C#Cc2cccc(F)c2)nc1 | 85.9% (inactive)
O=C(Nc1ccccc1)N1CCN(c2nc(-c3ccccc3)ns2)CC1 | 5.23% (inactive)
COC1C=C(C)C(O)(CO)C2(C)CCCC(C)(C)C12 (stereo not drawn) | 13.5% (inactive)
O=C(Nc1ccc(N(Cc2ccsc2)C(=O)Cn2nnc3ccccc32)cc1)C1CC1 | 0.727% (inactive)
C=C1CC[C@@H](O)[C@]2(C)C[C@H]3OC(=O)C(=C)[C@H]3CC12 (stereo partly drawn) | -24.4% (inactive)
COc1cc2ncnc(Oc3ccc(CC(=O)Nc4cnn(C(C)C)c4)cc3)c2cc1OC | 8.43% (inactive)
C=C1C(=O)O[C@@H]2/C=C(/C)[C@@H](OC(C)=O)C/C=C(\C)C[C@@H](OC(=O)/C(=C/CO)CO)[C@@H]12 | -9.57% [at 57.1 µM] (inactive)
O=C(C1CCCCC1)N(CCN1CCN(c2ccccc2O)CC1)c1ccccn1 | 46.2% (inactive)
COc1cc(O)cc(/C=C/c2cccc(O)c2)c1 | -25.8% (inactive)
CCC(=C(c1ccc(OCCN2CCCC2)cc1)c1ccc(OCCN2CCCC2)cc1)c1ccccc1 | 137% (inactive)
CCc1cc(C(N)=O)ccc1-n1nc(C(C)C)c2c(-n3cnc(-c4cnn(C)c4)c3)ccnc21 | 0% (inactive)
CCOc1cccc(NC(=O)c2ccc(N3CCCC3)c(C(F)(F)F)c2)c1 | 0% (inactive)

Structure (SMILES) | activity change, negative = inhibition
OC[C@H]1O[C@@H](OC/C=C/c2ccc(O)cc2)[C@H](O)[C@@H](O)[C@@H]1O | -3.25% (inactive)
Cc1ccc(NC(=O)c2ccc(CN3CCNCC3)cc2)cc1Nc1nccc(-c2cccnc2)n1 | -20.2% (inactive)
Cc1noc(C)c1-c1cc(O)cc(C(O)c2ccccc2)c1 (stereo not drawn) | 11.7% (inactive)
CN(C)C(=O)Nc1cc(-c2ccccc2)ccc1N(C)C | 0% (inactive)
CCN(CC)CCCS(=O)(=O)N[C@H](CCc1ccccc1)c1nc(Cc2ccc(Br)cc2)no1 | 112% (inactive)
CCC(C)C(=O)O[C@H]1[C@@H](OC(=O)c2ccoc2)C[C@](C)(O)[C@]23OC(C)(C)[C@H](C[C@H](OC(=O)c4ccoc4)[C@]12COC(C)=O)[C@H]3OC(C)=O (stereo partly drawn) | 5.93% [at 32.5 µM] (inactive)
COc1cc(CCO)ccc1O[C@@H]1O[C@H](CO)[C@@H](O)[C@H](O)[C@H]1O | 1.34% (inactive)
COc1ccc(CCCN2CCC(COC(c3ccccc3)c3ccccc3)CC2)cc1 | 86.2% (inactive)
Cn1ncnc1[C@@H]1c2n[nH]c(=O)c3cc(F)cc(c23)N[C@H]1c1ccc(F)cc1 | 24% (inactive)
O=C(NC[C@H](O)CN1CCc2ccccc2C1)c1ccnc(NC2CCC2)c1 | -15.8% (inactive)
COc1ccccc1S(=O)(=O)Nc1ccc2c(c1)CN(C)C(=O)N2 | -0.0572% (inactive)
CC1(C)CC[C@]2(C(=O)O)[C@H](O)C[C@]3(C)C(=CCC4[C@@]5(C)CC[C@H](O[C@@H]6O[C@H](CO[C@@H]7OC[C@H](O)[C@H](O)[C@H]7O[C@@H]7OC[C@H](O)[C@H](O)[C@H]7O)[C@@H](O)[C@H](O)[C@H]6O)C(C)(C)C5CC[C@]43C)[C@@H]2C1 (stereo partly drawn) | 2.3% [at 32.5 µM] (inactive)
CC(=O)OC1C(=O)C2C3OCC4=C3[C@@](C)(CC[C@@H]4O)CC[C@]2(C)[C@H]1C(C)C (stereo partly drawn) | -27.3% (inactive)
COc1ccccc1N1CCN(c2ncnc3n[nH]c(Br)c23)CC1 | -23.8% (inactive)
COc1ccc(S(=O)(=O)N2CCC[C@H]2C(=O)Nc2cc(C)cc(C)c2)cc1 | 8.17% (inactive)
CC(=O)OC1CC(O)(C(C)C)C2C(OC(=O)c3ccc(O)cc3)C=C(C)C(=O)CC12C (stereo not drawn) | 0.839% [at 57.1 µM] (inactive)
COC1=CC(=O)C=C(C)C12Oc1c(Cl)c(OC)cc(OC)c1C2=O (stereo not drawn) | 12.3% (inactive)
N#Cc1ccc(COC[C@H]2O[C@@H](n3c(NCc4ccc(Cl)c(Cl)c4)nc4c(N)ncnc43)[C@H](O)[C@@H]2O)cc1 | 17.3% [at 57.1 µM] (inactive)
CNC(=O)c1cc(Oc2ccc(NC(=O)c3cccc(C(F)(F)F)c3)cc2)ccn1 | 4.26% (inactive)

system: Zika virus NS2B-NS3 protease (linked construct); assay: Primary screen NINDS Rhodamine qHTS for Zika virus inhibitors (AID 1347160); conditions: purified NS2B-NS3 protease, Rhodamine110 substrate fluorescence; series mostly up to 57.1 µM; activity change, negative = inhibition: at the top concentration; further: nearly all actives have a fitted effect of over 55% in size
Method in brief: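 Single-chain NS2B-NS3 protease, 25 nM, pH 8.0; compounds preincubated 15 min. Activity: Rhodamine110 release from 1.5 microM substrate over 15 min, room temperature, data fitted to 4-parameter Hill.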

Structure (SMILES) | activity change, negative = inhibition | outcome
COC(=O)c1ccc(N2CCN(C)CC2)c(NC(=O)c2cccc(OC)c2)c1 | -23.8% (inactive) | –
C=C(C)[C@@H]1CC=C(COC(=O)NC(=O)c2ncn3c(=O)n(C)nnc23)CC1 | 14.8% (inactive) | –
Cc1nc2ccc(-n3ncc(C(=O)c4cc5ccccc5[nH]4)c3N)cc2[nH]1 | -13.9% (inactive) | –
C[C@H](Oc1cc(-n2cnc3ccc(CN4CCN(C)CC4)cc32)sc1C(N)=O)c1ccccc1C(F)(F)F | 76% (inactive) | –
Fc1ccc2[nH]ccc2c1-c1nc(N2CCOCC2)c2sc(CN3CCN(CC4CC4)CC3)cc2n1 | 49.1% (inactive) | –
COc1ccc(CNCc2cccc3ccccc23)cc1 | – | inactive
CCCC(CCC)C(=O)NCc1ccc2c(cnn2-c2ccccc2OC)c1 | 0.544% (inactive) | –
CC(C)/C=C1\NC(=O)C(C(C)C)n2c1nc1ccccc1c2=O (stereo not drawn) | 24.7% [at 33.1 µM] (inactive) | –
O=C(NC1CCC1)c1ccc(C#Cc2cccc(F)c2)nc1 | 3.55% (inactive) | –
O=C(Nc1ccccc1)N1CCN(c2nc(-c3ccccc3)ns2)CC1 | 24.1% (inactive) | –
COC1C=C(C)C(O)(CO)C2(C)CCCC(C)(C)C12 (stereo not drawn) | -16.7% (inactive) | –
O=C(Nc1ccc(N(Cc2ccsc2)C(=O)Cn2nnc3ccccc32)cc1)C1CC1 | 14.9% (inactive) | –
C=C1CC[C@@H](O)[C@]2(C)C[C@H]3OC(=O)C(=C)[C@H]3CC12 (stereo partly drawn) | 13.8% (inactive) | –
COc1cc2ncnc(Oc3ccc(CC(=O)Nc4cnn(C(C)C)c4)cc3)c2cc1OC | -3.39% (inactive) | –
C=C1C(=O)O[C@@H]2/C=C(/C)[C@@H](OC(C)=O)C/C=C(\C)C[C@@H](OC(=O)/C(=C/CO)CO)[C@@H]12 | 11.2% [at 33.1 µM] (inactive) | –
O=C(C1CCCCC1)N(CCN1CCN(c2ccccc2O)CC1)c1ccccn1 | 33.4% (inactive) | –
COc1cc(O)cc(/C=C/c2cccc(O)c2)c1 | 7.39% (inactive) | –
CCC(=C(c1ccc(OCCN2CCCC2)cc1)c1ccc(OCCN2CCCC2)cc1)c1ccccc1 | – | inactive; activator
CCc1cc(C(N)=O)ccc1-n1nc(C(C)C)c2c(-n3cnc(-c4cnn(C)c4)c3)ccnc21 | -14.5% (inactive) | –
CCOc1cccc(NC(=O)c2ccc(N3CCCC3)c(C(F)(F)F)c2)c1 | – | inactive

Structure (SMILES) | activity change, negative = inhibition | outcome
OC[C@H]1O[C@@H](OC/C=C/c2ccc(O)cc2)[C@H](O)[C@@H](O)[C@@H]1O | – | inactive [at 33.1 µM]
Cc1ccc(NC(=O)c2ccc(CN3CCNCC3)cc2)cc1Nc1nccc(-c2cccnc2)n1 | – | inactive
Cc1noc(C)c1-c1cc(O)cc(C(O)c2ccccc2)c1 (stereo not drawn) | 1.18% (inactive) | –
CN(C)C(=O)Nc1cc(-c2ccccc2)ccc1N(C)C | – | inactive
CCN(CC)CCCS(=O)(=O)N[C@H](CCc1ccccc1)c1nc(Cc2ccc(Br)cc2)no1 | – | inactive
CCC(C)C(=O)O[C@H]1[C@@H](OC(=O)c2ccoc2)C[C@](C)(O)[C@]23OC(C)(C)[C@H](C[C@H](OC(=O)c4ccoc4)[C@]12COC(C)=O)[C@H]3OC(C)=O (stereo partly drawn) | 11.9% [at 15.1 µM] (inactive) | –
COc1cc(CCO)ccc1O[C@@H]1O[C@H](CO)[C@@H](O)[C@H](O)[C@H]1O | – | inactive [at 33.1 µM]
COc1ccc(CCCN2CCC(COC(c3ccccc3)c3ccccc3)CC2)cc1 | – | inactive
Cn1ncnc1[C@@H]1c2n[nH]c(=O)c3cc(F)cc(c23)N[C@H]1c1ccc(F)cc1 | 22.6% (inactive) | –
O=C(NC[C@H](O)CN1CCc2ccccc2C1)c1ccnc(NC2CCC2)c1 | 7.32% (inactive) | –
COc1ccccc1S(=O)(=O)Nc1ccc2c(c1)CN(C)C(=O)N2 | – | inactive
CC1(C)CC[C@]2(C(=O)O)[C@H](O)C[C@]3(C)C(=CCC4[C@@]5(C)CC[C@H](O[C@@H]6O[C@H](CO[C@@H]7OC[C@H](O)[C@H](O)[C@H]7O[C@@H]7OC[C@H](O)[C@H](O)[C@H]7O)[C@@H](O)[C@H](O)[C@H]6O)C(C)(C)C5CC[C@]43C)[C@@H]2C1 (stereo partly drawn) | 1.52% [at 15.1 µM] (inactive) | –
CC(=O)OC1C(=O)C2C3OCC4=C3[C@@](C)(CC[C@@H]4O)CC[C@]2(C)[C@H]1C(C)C (stereo partly drawn) | -5.54% [at 33.1 µM] (inactive) | –
COc1ccccc1N1CCN(c2ncnc3n[nH]c(Br)c23)CC1 | 9.86% (inactive) | –
COc1ccc(S(=O)(=O)N2CCC[C@H]2C(=O)Nc2cc(C)cc(C)c2)cc1 | 38.3% (inactive) | –
CC(=O)OC1CC(O)(C(C)C)C2C(OC(=O)c3ccc(O)cc3)C=C(C)C(=O)CC12C (stereo not drawn) | -5.86% [at 33.1 µM] (inactive) | –
COC1=CC(=O)C=C(C)C12Oc1c(Cl)c(OC)cc(OC)c1C2=O (stereo not drawn) | – | inactive [at 33.1 µM]
N#Cc1ccc(COC[C@H]2O[C@@H](n3c(NCc4ccc(Cl)c(Cl)c4)nc4c(N)ncnc43)[C@H](O)[C@@H]2O)cc1 | 5.11% [at 33.1 µM] (inactive) | –
CNC(=O)c1cc(Oc2ccc(NC(=O)c3cccc(C(F)(F)F)c3)cc2)ccn1 | 20.7% (inactive) | –
